Assay outcomes: PubChem, National Center for Advancing Translational Sciences (NCATS)
Hits are enriched below; roughly 2.4% of the tested compounds scored in any of these assays.
Rango dissoc inh: prevents RanGTP from dissociating the Rango-importin beta complex; Biochemical FRET Rango-importin beta, RanGTP-induced dissociation; Potency, µM (highest dose often 46.1 µM), inactives show at the highest dose activity change, negative = inhibition; 340,000 tested, 0.071% active; calls by dose curve; note: % of control where 0% means no effect; nearly all actives have a fitted effect of over 45% in size
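Two FRET readings bracket the reaction: one 5 min after compound meets Rango–importin beta, another 45 min after RanGTP-RCC1 (0.6 uM Ran, 0.2 uM RCC1, 2 mM GTP) is added. Only the second defines inhibition.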
PKM2 act: PKM2 (human) enzyme activation; P14618; purified PKM2, Kinase-Glo ATP luminescence, activation; response scale: 0% is enzyme alone, no compound; Potency, µM (highest dose often 57.5 µM), without a hit: top-dose activation, most hits filed as activators; 260,000 tested, 0.34% active; AID 1631; note: % is set by controls: 0 for no effect and ±100 for the full control effect; nearly all actives have a fitted effect of over 55% in size
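ATP formation by purified human PK-M2, quantified via coupled luciferase luminescence after 1 h at room temperature with 0.1 mM ADP and 0.5 mM PEP final.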
ELG1 repair inh: ELG1-dependent DNA repair inhibition | HEK293T ELG1-luciferase reporter, luminescence, 16 h; DNA damage induced by 5-fluorouridine | Potency, µM (top dose mostly 46.1 µM), for the others: at the top dose activity change, negative = inhibition, usual class: inhibitors | 330,000 tested, 2.3% active | AID 504467; note: % is set by controls: 0 for no effect and ±100 for the full control effect; nearly all actives have a fitted effect of over 55% in size
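Reporter activity after DNA damage by 5-fluorouridine is monitored. Compound-treated cells incubate 16 hr at 37 °C, then ONE-Glo is added for 30 min before luminescence reading.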
Tb PFK block: blocks T. brucei phosphofructokinase; 330,000 tested, 0.17% active; AID 485367; T. brucei PFK, ADP-Glo luminescence; Potency, µM (highest dose often 57.5 µM), without a hit: top-dose activity, negative = inhibition, hits mostly inhibitors;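 note: 0% = uninhibited 1x PFK enzyme wells and -100% = no-enzyme wells; nearly all actives have a fitted effect of over 60% in size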
Target sequence (O15648 whole entry, looked up): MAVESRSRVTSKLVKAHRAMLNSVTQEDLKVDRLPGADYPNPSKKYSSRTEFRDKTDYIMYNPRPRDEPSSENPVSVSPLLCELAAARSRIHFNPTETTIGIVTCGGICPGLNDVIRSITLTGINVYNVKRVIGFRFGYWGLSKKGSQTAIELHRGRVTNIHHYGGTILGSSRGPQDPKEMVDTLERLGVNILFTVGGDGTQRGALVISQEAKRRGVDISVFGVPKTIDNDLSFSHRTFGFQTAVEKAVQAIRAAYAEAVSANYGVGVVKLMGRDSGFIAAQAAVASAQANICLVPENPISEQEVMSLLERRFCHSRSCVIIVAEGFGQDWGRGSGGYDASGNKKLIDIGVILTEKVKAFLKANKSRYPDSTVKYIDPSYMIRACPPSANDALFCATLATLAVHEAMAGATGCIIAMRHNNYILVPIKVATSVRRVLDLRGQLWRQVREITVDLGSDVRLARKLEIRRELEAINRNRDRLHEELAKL
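ADP-Glo luminescence quantified ADP after 45 min at room temperature, with 1.25 nM T. brucei PFK, 0.1 mM ATP and 0.5 mM fructose-6-phosphate in pH 8.0 TEA buffer. qHTS titrations up to 57 µM; curves classified by quality.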
Rango complex inh: prevents formation of the Rango-importin beta complex. Q14974. Rango CFP/YFP FRET sensor + importin beta, 45 min. Potency, µM (doses to about 92.2 µM), for the others: at the top dose inhibition of complex formation. 340,000 tested, 0.031% active; calls by dose curve;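 note: 0% = DMSO wells and 100% = buffer wells lacking importin beta; nearly all actives have a fitted effect of over 15% in size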
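Inhibition scored from the CFP 486 nm/YFP 530 nm FRET ratio 45 min after adding 0.125 microM importin beta to 50 nM Rango biosensor preincubated 5 min with compound (room temperature, PBS with DTT, Tween-20, BSA). No-importin wells as positive control.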
Tb PGK inh: inhibitors of T. brucei phosphoglycerate kinase; P07378; AID 602233; PGK/GAPDH coupled, Kinase-Glo luminescence, 60 min; Potency, µM (top dose mostly 57.5 µM), for inactives: at the top dose activity change, negative = inhibition, hits mostly inhibitors; 380,000 tested, 0.043% active; note: % is set by controls: 0 for no effect and ±100 for the full control effect; nearly all actives have a fitted effect of over 60% in size
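Luminescent ATP detection (Kinase-Glo Plus) follows a 60-minute room-temperature incubation, with wells lacking PGK as controls. Buffer: 100 mM TEA (pH 7.6), 5 mM MgCl2, 0.01% Tween-20. Coupling enzyme GAPDH (100 nM final) supplies unstable 1,3-BPG in-well.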
An asterisk follows results filed as active; i = inactive; ? = inconclusive; . = no result given. Unless noted, calls come from the whole dose curve; as a rule, active = well fitted curve in the direction sought with a large enough effect; inconclusive = small, poorly fitted or top-dose-only effect, or another doubt; inactive = no such curve, though single readings can be large; an effect the other way counts as inactive or inconclusive. Potency is the fitted concentration of half-maximal effect.

SMILES | Rango dissoc inh | PKM2 act | ELG1 repair inh | Tb PFK block | Rango complex inh | Tb PGK inh
Cc1cc(SCC(=O)OCC(=O)N2CCN(C(=O)c3ccco3)CC2)c(C)cc1Br | -7% | 25µM* | 13% | -2% | 7% | .
COc1ccc(N=c2oc3cc(O)ccc3cc2C(=O)Nc2ccccn2)cc1OC | ? | 11% | 4.1µM* | 1% | ? | -2%
CC1=C(C(=O)Nc2cccnc2)C(c2cccc(F)c2)n2nc(SCc3ccccc3F)nc2N1 (stereo not given) | . | . | . | . | . | -9%
CC(C)OCC(O)CN1CCN(CCN2C(=O)c3cccc4cccc(c34)C2=O)CC1 (stereo not given) | ? | 0% | -1% | -2% | ? | i
Oc1c(Cl)cc(Cl)cc1/C=N/NC(=S)NC1CC2C=CC1C2 (stereo not given) | ? | -3% | 15µM* | 2% | ? | -1%
COc1ccc(-n2c(=O)c3sc4ccccc4c3n(CC(=O)NCc3ccccc3)c2=O)cc1 | . | . | . | . | . | 4%
COc1ccc(C(=O)Nc2ccc(N3CCCCCC3)cc2)cc1S(=O)(=O)N1CCOCC1 | 7% | . | 21µM* | -2% | -3% | 1%
c1ccc(-c2csc3ncnc(NCCN4CCOCC4)c23)cc1 | 4% | 0% | 16µM* | -5% | 2% | -2%
COc1ccc(CNC(=O)c2ccc(Cl)c(S(=O)(=O)N3CCOCC3)c2)cc1OC | 1% | . | ? | -9% | -11% | -7%
COc1ccc(-c2noc(N3CCC(C(=O)NC(C)c4ccccc4)CC3)n2)cc1 (stereo not given) | 54% | -5% | 13µM* | 0% | 6% | 6%
COc1ccc(NC(=O)CSc2nnc(-c3nonc3NC(C)=O)n2C)cc1Cl | . | . | . | . | . | i
COc1cccc(N2C(=O)N(CC(=O)NCc3cccc(OC)c3OC)c3ccccc3S2(=O)=O)c1 | . | . | . | . | . | -7%
COc1ccc(NC(=O)CSc2nnc3c4c(nc(-c5ccccc5)n23)CC(C)(C)OC4)cc1 | 4% | -4% | 18µM* | -1% | 3% | -11%
COc1ccc(Cl)cc1NC(=O)CN(C)C(=O)c1cc(-c2ccncc2)nc2ccccc12 | -6% | . | ? | 2% | -1% | i
Cc1cc(Nc2ccccc2)nc(NCc2ccccc2)n1 | -18% | -8% | 4.6µM* | -1% | 6% | i
CCOc1ccc(C(=O)N2CCC(c3nnc(-c4ccccc4OC)o3)CC2)cc1 | . | . | . | . | . | i
O=C(CN1c2ccccc2S(=O)(=O)c2ccccc21)Nc1ccccc1Cl | . | . | . | . | . | i
Cc1c(C)c2cc(Cl)c(OCc3nn[nH]n3)cc2oc1=O | -12% | 28µM* | 10% | 5% | -7% | i
Cn1c(N)c(C(=O)CCl)c(=O)n(Cc2ccccc2)c1=O | 0% | ? | 21µM* | -2% | -2% | 3%
Cc1ccc(-c2nnc(SCC(=O)N/N=C/c3ccccc3C(=O)O)n2-c2ccc(C)cc2)cc1 | -14% | -3% | ? | -1% | 1% | 3%
Cc1csc2nc(NC(=O)c3ccccc3)sc(=O)c12 | 5.8µM* | -3% | ? | 1% | ? | i
Cc1cccc(C)c1NC(=O)CCCSc1nnc(-c2ccc(F)cc2)n1-c1ccccc1 | 16% | -1% | 16µM* | -9% | -6% | 1%
CCn1cc(C(=O)NC2CCCCCC2)c2cc(OC)c(OC)cc2c1=O | -5% | -2% | 13µM* | -11% | -1% | i
CCC(=O)Nc1nonc1-c1nc2ccccc2n1CCC(C)C | -9% | 1% | 23µM* | 1% | -1% | 0%
COCCN(C(=O)/C=C/c1ccccc1)c1c(N)n(Cc2ccccc2)c(=O)[nH]c1=O | 0% | 16% | -7% | 1% | -7% | -6%
SMILES | Rango dissoc inh | PKM2 act | ELG1 repair inh | Tb PFK block | Rango complex inh | Tb PGK inh
CC(=O)NC1CC2CCCC(C1)N2C(=O)Nc1cccc(C(C)=O)c1 (stereo not given) | 0% | . | . | . | 1% | 3%
CC1(C)Cc2c(c(N3CCOCC3)nc3sc(C(=O)Nc4ccc(Cl)cc4)c(N)c23)CO1 | 0% | . | 0.92µM* | -9% | -7% | -2%
O=c1[nH]c2cc3c(cc2cc1C(c1nnnn1Cc1ccccc1)N1CCCc2ccccc21)OCO3 (stereo not given) | -6% | 1% | 0.65µM* | 0% | 0% | 3%
CCOc1cccc(C(=O)Nc2ccc3oc(-c4cccnc4)nc3c2)c1 | 7% | 1% | 18µM* | 2% | 3% | -1%
CCC(=O)Nc1cccc(-c2cnc3ccccc3n2)c1 | -4% | 6% | ? | 1% | -1% | -2%
Cn1c2cc(Br)sc2c2cnn(Cc3c(F)cccc3Cl)c(=O)c21 | -19% | . | -14% | 1% | 0% | 0%
CCN(CC)S(=O)(=O)c1ccc(NC(=O)C2CCCN(C(=O)c3ccc(Cl)cc3)C2)cc1 (stereo not given) | 8% | -3% | 18µM* | -2% | 2% | 5%
c1ccc2c(Nc3ccc(N4CCOCC4)cc3)nc(N3CCOCC3)nc2c1 | 4% | 4% | 9.2µM* | 1% | 7% | 1%
COc1ccc(-c2cc(C(F)(F)F)n3ncc(C(=O)NCC4CCCO4)c3n2)cc1 (stereo not given) | ? | 2% | ? | -16% | ? | 0%
CC(=O)c1c(C)[nH]c(C(=O)OCC(=O)Nc2cc(Cl)ccc2[N+](=O)[O-])c1C | -4% | 18% | 18µM* | -9% | -4% | -6%
Cc1ccc(C)c(NC(=O)Cc2ccc(S(=O)(=O)N3CCCCC3)s2)c1 | -1% | 3% | -15% | 0% | 3% | -10%
CCOC(=O)N1CCN(Cc2cc(Cl)c3cccnc3c2O)CC1 | 7% | -14% | 3.7µM* | -21% | -2% | -7%
Cc1cc(N/N=C/c2ccc(O)cc2O)nc(N2CCOCC2)n1 | -18% | -4% | ? | 2% | ? | i
CN(C(=O)c1cccc(NC(=O)Cc2cccc(NC(=O)C3CCN(C(=O)C4CCCCC4)CC3)c2)c1)C1CCC1 | 25% | . | . | . | 1% | 0%
CCn1c(CNC(=O)COc2ccc(C(C)C)cc2)nnc1SCC(=O)NC1CCCCC1C (stereo not given) | 3% | 1% | 16µM* | 3% | 0% | 5%
CN(C)c1ccc(-c2nnn(CC(=O)Nc3ccccc3N3CCOCC3)n2)cc1 | -7% | -6% | 15µM* | 0% | 0% | -9%
